Whole data set: some 33,000 sequences, median “normalized occupancy” near 0.075, cut for the highest 2% near 0.095. This excerpt belongs to a sample that is enriched for the highest values.
Biological target: MaxL homodimer (Homo sapiens, UniProt P61244 1-160)
Experiment: universal protein-binding microarray (PBM); PBS-based mixture, 10 nM His-tagged protein dimer, 2% milk, 200 ng/uL BSA, 50 ng/uL salmon testes DNA, 0.02% TX-100; detection with Alexa 488 anti-His antibody;; high values mean tight binding
Settings: protein: recombinant; tags: C-terminal His-tag (pET21a); chain copies: 2; dsDNA, one strand shown
How it was run: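 His-tagged protein dimer at 10 nM was bound to Agilent 4 x 44 K 'all 10-mer' universal arrays and detected with 10 ng/μL fluorophore-conjugated anti-His antibody on a GenePix 4400A, giving an intensity per 8-mer. Binding occupancy normalises each intensity to the top-ranked one.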

MaxL homodimer, sequence (P61244 whole entry): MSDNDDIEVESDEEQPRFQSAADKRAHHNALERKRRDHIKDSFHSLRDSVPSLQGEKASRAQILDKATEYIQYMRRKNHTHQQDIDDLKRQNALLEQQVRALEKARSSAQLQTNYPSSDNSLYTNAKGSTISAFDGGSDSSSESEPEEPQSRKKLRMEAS

Sequence	binding signal [normalized occupancy]
CCATGTCG	0.0843
CCGTGCCC	0.0733
GACGCGGC	0.0758
ATTTATGC	0.0838
CGCGTGCC	0.118
ACCGTGCT	0.0773
CGGTCTCA	0.0736
TCGTAAAA	0.0794
CCATGAGG	0.112
ACATGCGA	0.0989
ACATACAG	0.0868
AGCACGTG	1
AGGCATCC	0.0757
TCACGTAA	0.086
AATATGTA	0.0801
AACCAAGT	0.0721
ACGTGAAC	0.0842
GTCTTCAA	0.0773
CATCCCCG	0.0773
AGCGTTGG	0.0764
CCCACACA	0.0838
CAAATGTG	0.0879
AAATGTGC	0.0962
CATCTTCA	0.0786
ACATGTAG	0.101

Sequence	binding signal [normalized occupancy]
ACGTGGAG	0.0976
ATGCCACC	0.0841
CCATGCCC	0.0935
GTTCTCTA	0.0731
ACCACGGG	0.0834
CACGCACA	0.0923
CACATGAC	0.129
TACGTTGA	0.082
ACGGCGTA	0.0728
CAGCATCC	0.0746
AAGTGAAG	0.076
GCTGACGA	0.072
AATGCATA	0.0839
ACATGGAA	0.0918
AGATGACT	0.0724
CCATGTTA	0.0847
ATTAGTAC	0.0786
AGCACGTA	0.0853
AAGAGGCA	0.0761
ATACGTAT	0.0856
AATGCCCC	0.0836
GATGGACA	0.0742
CACGGGGC	0.0863
AGGGTTGC	0.0731
CCCACGCA	0.0903

Sequence	binding signal [normalized occupancy]
ATGTATTC	0.0814
ATTGAAGC	0.0724
AGTGCTAG	0.0731
ACCATGCC	0.0954
CAGTGCTC	0.0745
AGCATCCC	0.077
CTCCACGA	0.0817
TAATTGTA	0.0773
ACACATGT	0.127
CGTGAAGA	0.0801
CCCACAAA	0.075
CCCGTAAA	0.0752
AGCATATA	0.0807
CGTGTGTC	0.0936
CATATGAC	0.0954
AGGTGGCA	0.082
CGTTATGA	0.0829
TAAGGACA	0.075
CATGCCAC	0.0989
CCCATGCC	0.0969
AACCACGG	0.0843
GAAAAGAA	0.0746
CCTTGTCC	0.0743
AAGACAGG	0.0727
AAACGTAT	0.0746

Sequence	binding signal [normalized occupancy]
ATAAGAGG	0.073
GTCATGGA	0.0831
ACATGCAT	0.105
GCACGCGA	0.109
CACGTGGA	0.768
TCACGTCA	0.0819
ATGTGCGG	0.104
CACATACG	0.0784
ACTGAATC	0.0726
AAACGTTT	0.0755
ACGCACAA	0.0775
ATAGCATG	0.103
GACAGACC	0.0741
TCATGCGA	0.0877
ACATGCTG	0.124
ACATGGGG	0.101
AATCGTGG	0.0832
CGAGGTGA	0.0813
CAATGCCG	0.0728
AGTACAGG	0.0787
AGCGTATG	0.0754
CAACATGG	0.0932
TATAAACA	0.0776
ACACGTCC	0.08
AACATACG	0.0835

Sequence	binding signal [normalized occupancy]
CCATATGA	0.0926
CATGTCTC	0.0933
GGGTGCAA	0.0755
ATGCGTGA	0.0965
ATCGTGCA	0.0816
ACTCATGC	0.0969
AAAGGTGT	0.0816
CTAGAAGA	0.0731
CTGAATCC	0.0737
AGATACAC	0.0831
GATAGTGC	0.0782
ATACCTGC	0.0811
CAACGTGG	0.154
AAGCTATC	0.0722
AGATAGGC	0.078
TCAGCTGA	0.0752
AAACCATA	0.0792
GCCCCCCC	0.0757
CACGCATC	0.0962
GCACATGA	0.12
ACCACATC	0.0807
AACACATG	0.138
CGATATGC	0.0806
GCGTGTGA	0.0941
GATGCTGA	0.0746

Sequence	binding signal [normalized occupancy]
CCACGTGA	0.482
AAGTAGGA	0.0726
ACACATTG	0.102
GTGACCCA	0.0762
CACACGAC	0.0877
CGCACAAA	0.0718
AAACAGTG	0.0728
ATTTTCTA	0.0856
ACTAACCT	0.0752
ATATGCGC	0.085
ATCGTGGC	0.086
ACGCATCA	0.0829
CCTCCATC	0.0784
CTGTTGTA	0.0736
ACGTCTAA	0.0724
AGCACATG	0.187
CCGTGCAA	0.078
CACGCTGC	0.131
AGATGCAT	0.0784
TGATTCCA	0.0829
ATGTGAGC	0.0803
CCGTGTTC	0.0725
CGGCGTGC	0.0923
CGCATAGC	0.0734
ACAGGTGG	0.0985

Sequence	binding signal [normalized occupancy]
AGATGTAT	0.0832
AAGTGCAT	0.085
TAATTGCA	0.0767
GACATTGC	0.0757
CAGGTGCG	0.0849
CTTAGCCA	0.0761
CTCATGCA	0.0963
AATGTATC	0.0876
AGTGCGCA	0.076
AAAATAGG	0.076
GAATCCTA	0.0741
GAAGTGAC	0.0733
AAACGTGT	0.1
CCGTGTGA	0.0836
ACTAAGAC	0.0733
GAGTGCAC	0.082
ACCCATGG	0.0853
CATCATGA	0.0846
CATGAGGA	0.106
CCCGTGCA	0.0874
CTAGAATA	0.0796
CTTGGTCC	0.0723
GTAGTAAA	0.0757
CACATCTG	0.0871
